Experimental data: PubChem BioAssay (Tox21)
“And” between values parts separate entries of the source, which are not always exact repeats. Identical values can stand only once. Where a structure was tested more than once in an assay, its records may differ in their call. The source made the active and inactive calls. Where a call stands in place of a potency, no number is given. Unless noted, calls come from the whole dose curve; as a rule, active = well fitted curve in the direction sought with a large enough effect in the repeat runs; inconclusive = weak or mixed curves; inactive = no such curve, though single readings can be large; an effect the other way counts as inactive or inconclusive.

Columns and labels:
[1] = qHTS assay to identify small molecule antagonists of the thyroid receptor (TR) signaling pathway - cell viability counter screen (AID 743064); note: nearly all actives have a fitted effect of over 50% in size; note: potency is the fitted concentration of half-maximal effect
In short: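 CellTiter-Fluor readout, 30 min at 37 °C/5% CO2, following 23.5 h incubation of GH3.TRE-Luc cells with test compound and 1 nM T3 (final).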

[2] = qHTS assay to identify small molecule antagonists of the thyroid receptor (TR) signaling pathway (AID 743065); note: nearly all actives have a fitted effect of over 55% in size; note: potency is the fitted concentration of half-maximal effect; for activity, negative = inhibition: series mostly up to about 70 µM
In short: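 GH3.TRE-Luc rat pituitary cells (two TREs driving luciferase) were dosed with compound, then stimulated with 1 nM T3 (final) for 23.5 h at 37 C. ONE-Glo luminescence was the read-out, with CellTiter-Fluor fluorescence as the cytotoxicity counter-screen.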

[3] = tested on: thyroid hormone receptor (rat, GH3 cells); test: qHTS assay to identify small molecule agonists of the thyroid receptor (TR) signaling pathway (AID 743066; calls by dose curve)
[4] = molecular target: Estrogen receptor (Homo sapiens) (UniProt P03372); test: qHTS assay to identify small molecule antagonists of the estrogen receptor alpha (ER-alpha) signaling pathway (AID 743069; active = well fitted curve in the direction sought with a large enough effect in the signal ratio in the repeat runs, not every such curve was filed as active; inconclusive = weak or mixed curves, or effect the other way; inactive = no such curve, though single readings can be large or run the other way; the % refers to the signal ratio; note: potency is the fitted concentration of half-maximal effect)
Estrogen receptor (Homo sapiens), sequence (P03372 whole entry, looked up): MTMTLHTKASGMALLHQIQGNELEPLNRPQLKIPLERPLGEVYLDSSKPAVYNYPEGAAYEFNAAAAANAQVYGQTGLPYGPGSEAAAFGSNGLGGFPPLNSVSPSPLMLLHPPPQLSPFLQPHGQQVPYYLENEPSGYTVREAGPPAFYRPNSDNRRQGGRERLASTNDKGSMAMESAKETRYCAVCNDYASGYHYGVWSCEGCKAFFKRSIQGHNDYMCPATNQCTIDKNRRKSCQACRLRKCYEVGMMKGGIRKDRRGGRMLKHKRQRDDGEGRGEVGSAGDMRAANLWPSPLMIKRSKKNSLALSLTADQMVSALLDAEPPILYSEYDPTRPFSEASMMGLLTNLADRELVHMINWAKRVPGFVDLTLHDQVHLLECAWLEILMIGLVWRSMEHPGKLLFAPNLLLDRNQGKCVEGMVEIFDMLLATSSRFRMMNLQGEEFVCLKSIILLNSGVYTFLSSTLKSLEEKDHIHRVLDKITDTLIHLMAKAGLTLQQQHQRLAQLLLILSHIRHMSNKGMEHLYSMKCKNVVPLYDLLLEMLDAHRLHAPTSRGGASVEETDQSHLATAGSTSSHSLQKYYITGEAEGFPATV
In short: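 Reporter cells (ER-alpha-bla, HEK293 background) are conditioned overnight in stripped-serum medium (2% charcoal-stripped FBS). Compound and 17beta-estradiol exposure runs 18 hr at 37C, 5% CO2.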

[5] = qHTS assay to identify small molecule antagonists of the estrogen receptor alpha (ER-alpha) signaling pathway - cell viability counter screen (AID 743074; calls by dose curve;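 note: HEK293 cells carrying ER-alpha-UAS-bla reporter stimulated with 17beta-estradiol; nearly all actives have a fitted effect of over 45% in size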)
[6] = molecular target: Estrogen receptor (Homo sapiens) (UniProt P03372); test: qHTS assay to identify small molecule agonists of the estrogen receptor alpha (ER-alpha) signaling pathway (AID 743075; calls by dose curve;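 note: HEK293 GripTite cells with ER-alpha and UAS-driven beta-lactamase reporter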)
[7] = qHTS assay to identify small molecule antagonists of the estrogen receptor alpha (ER-alpha) signaling pathway using the BG1 cell line - cell viability counter screen (AID 743081);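 note: compound given together with 17beta-estradiol as the ER stimulus; nearly all actives have a fitted effect of over 45% in size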; note: potency is the fitted concentration of half-maximal effect; for activity change, negative = cytotoxicity: series mostly up to about 70 µM
Aromatase (Homo sapiens) = Aromatase (Homo sapiens) (UniProt P11511); test: qHTS assay to identify aromatase inhibitors (AID 743083); note: nearly all actives have a fitted effect of over 55% in size; note: potency is the fitted concentration of half-maximal effect; for activity, negative = inhibition: series mostly up to about 70 µM
Aromatase (Homo sapiens), sequence (P11511 whole entry, looked up): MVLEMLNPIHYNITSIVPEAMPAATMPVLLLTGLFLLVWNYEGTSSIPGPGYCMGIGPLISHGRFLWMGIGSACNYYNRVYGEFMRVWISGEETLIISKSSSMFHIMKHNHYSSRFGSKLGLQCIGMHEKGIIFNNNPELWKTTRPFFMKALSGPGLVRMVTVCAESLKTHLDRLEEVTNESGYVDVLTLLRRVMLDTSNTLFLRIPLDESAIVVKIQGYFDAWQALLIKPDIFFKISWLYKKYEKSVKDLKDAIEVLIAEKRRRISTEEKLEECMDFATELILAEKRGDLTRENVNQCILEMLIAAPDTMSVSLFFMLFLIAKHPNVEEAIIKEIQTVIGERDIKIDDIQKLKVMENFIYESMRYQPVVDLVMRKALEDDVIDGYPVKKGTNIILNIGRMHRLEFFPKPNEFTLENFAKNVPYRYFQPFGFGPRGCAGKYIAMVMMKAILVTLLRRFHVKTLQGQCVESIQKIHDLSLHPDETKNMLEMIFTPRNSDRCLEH

[8] = molecular target: Estrogen receptor (Homo sapiens) (UniProt P03372); test: qHTS assay to identify small molecule agonists of the estrogen receptor alpha (ER-alpha) signaling pathway using the BG1 cell line (AID 743079); note: nearly all actives have a fitted effect of over 20% in size
[9] = qHTS assay to identify small molecule antagonists of the estrogen receptor alpha (ER-alpha) signaling pathway using the BG1 cell line (AID 743080; calls by dose curve;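 note: BG1 cells stimulated with 17beta-estradiol alongside compound; nearly all actives have a fitted effect of over 25% in size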; note: potency is the fitted concentration of half-maximal effect; for activity change, negative = inhibition: series mostly up to about 70 µM)
In short: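 Seeding, 24 h rest, compound transfer from DMSO, 17beta-estradiol addition, 21.5 h incubation, CellTiter-Fluor (30 min, 37 C), then ONE-Glo (30 min, room temperature): this sequence was run on BG1-Luc-4E2 reporter cells.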

Q: Which Potency [1] does the source give for `c1ccsc1` here?
A: inactive

Q: And the Potency [2]?
A: inactive

Q: What about the outcome [3] of the same compound?
A: inactive

Q: And the Potency [4]?
A: inactive

Q: What about the Potency [5] of the same compound?
A: inactive

Q: What about the Potency [6] of the same compound?
A: inactive

Q: And the Potency [7]?
A: inactive

Q: What about the Potency (Aromatase (Homo sapiens)) of the same compound?
A: inactive

Q: Which Potency [1] does the source give for `COC(C)=O` here?
A: inactive

Q: And the Potency [2]?
A: inactive

Q: And the outcome [3]?
A: inactive

Q: And the Potency [4]?
A: inactive

Q: What about the Potency [5] of the same compound?
A: inactive

Q: What about the Potency [6] of the same compound?
A: inactive

Q: And the Potency [8]?
A: inactive

Q: And the Potency [9]?
A: inactive

Q: What about the Potency [7] of the same compound?
A: inactive

Q: And the Potency (Aromatase (Homo sapiens))?
A: inactive

Q: What does the source list for `CCN(CC)c1ccc2c(-c3ccc(S(=O)(=O)O)cc3S(=O)(=O)[O-])c3ccc(=[N+](CC)CC)cc-3oc2c1`?
A: Potency [1]: 8.91 µM (active); Potency [2]: 35.5 µM (active); outcome [3]: inactive; Potency [4]: inactive; Potency [5]: inactive; Potency [6]: inactive; Potency [7]: 7.94 µM (active); Potency (Aromatase (Homo sapiens)): 35.5 µM (active)

Q: Which Potency [1] does the source give for `COC(=O)C1=C(C)NC(C)=C(C(=O)OCCN2CCN(C(c3ccccc3)c3ccccc3)CC2)C1c1cccc([N+](=O)[O-])c1` (centres undefined) here?
A: 8.41 µM (active)

Q: What about the Potency [2] of the same compound?
A: 6.68 µM (active)

Q: And the outcome [3]?
A: inactive

Q: And the Potency [4]?
A: 8.49 µM [inconclusive] (active)

Q: What about the Potency [5] of the same compound?
A: inactive

Q: What about the Potency [6] of the same compound?
A: inactive

Q: And the Potency [7]?
A: 3.76 µM (active)

Q: And the Potency (Aromatase (Homo sapiens))?
A: 13.3 µM (active)

Q: What does the source list for `CC(CO)Oc1ccccc1` (centres undefined)?
A: Potency [1]: inactive; Potency [2]: inactive; outcome [3]: inactive; Potency [4]: inactive; Potency [5]: inactive; Potency [6]: inactive; Potency [8]: inactive; Potency [9]: inactive; Potency [7]: inactive; Potency (Aromatase (Homo sapiens)): inactive

Q: For `Cc1ccc(C(C)C)cc2c(C)ccc1-2`, which Potency [1] is on record?
A: inactive

Q: And the Potency [2]?
A: inactive

Q: What about the outcome [3] of the same compound?
A: inactive

Q: And the Potency [4]?
A: inactive

Q: And the Potency [5]?
A: inactive

Q: And the Potency [6]?
A: inactive

Q: What about the Potency [8] of the same compound?
A: inactive

Q: What about the Potency [9] of the same compound?
A: inactive

Q: And the Potency [7]?
A: inactive

Q: And the Potency (Aromatase (Homo sapiens))?
A: inactive

Q: With `CCn1c2ccccc2c2cc([N+](=O)[O-])ccc21` as the compound, how does the Potency [1] read?
A: inactive

Q: And the Potency [2]?
A: inactive

Q: And the outcome [3]?
A: inactive

Q: And the Potency [4]?
A: inactive

Q: What about the Potency [5] of the same compound?
A: inactive

Q: And the Potency [6]?
A: inactive

Q: What about the Potency [8] of the same compound?
A: inactive

Q: And the Potency [9]?
A: inactive

Q: What about the Potency [7] of the same compound?
A: inactive

Q: What about the Potency (Aromatase (Homo sapiens)) of the same compound?
A: inactive

Q: For `C=C(C)C(=O)OCCCCCCCCCC`, which Potency [1] is on record?
A: inactive

Q: What about the Potency [2] of the same compound?
A: inactive

Q: And the outcome [3]?
A: inactive

Q: What about the Potency [4] of the same compound?
A: inactive

Q: What about the Potency [5] of the same compound?
A: inactive

Q: What about the Potency [6] of the same compound?
A: inactive

Q: What about the Potency [8] of the same compound?
A: inactive

Q: What about the Potency [9] of the same compound?
A: inactive

Q: And the Potency [7]?
A: inactive

Q: What about the Potency (Aromatase (Homo sapiens)) of the same compound?
A: inactive

Q: For `ClCCl`, which Potency [1] is on record?
A: inactive

Q: And the Potency [2]?
A: inactive

Q: What about the outcome [3] of the same compound?
A: inactive

Q: What about the Potency [4] of the same compound?
A: inactive

Q: What about the Potency [5] of the same compound?
A: inactive

Q: And the Potency [6]?
A: inactive

Q: And the Potency [8]?
A: inactive

Q: And the Potency [9]?
A: inactive

Q: And the Potency [7]?
A: inactive

Q: What about the Potency (Aromatase (Homo sapiens)) of the same compound?
A: inactive

Q: Which results are given for `CC(=O)[C@H]1CC[C@H]2[C@@H]3CCC4=CC(=O)CC[C@]4(C)[C@H]3CC[C@]12C`?
A: Potency [1]: 60.8 µM (active); Potency [2]: 13.3 µM (active) and 21.6 µM (active) and 27.3 µM (active); outcome [3]: inactive; Potency [4]: inactive; Potency [5]: inactive; Potency [6]: inactive; Potency [8]: inactive; Potency [9]: inactive and 54.2 µM (active) and 68.6 µM (active); Potency [7]: inactive; Potency (Aromatase (Homo sapiens)): inactive

Q: With `O=C(O)O` as the compound, how does the activity change, negative = cytotoxic [1] read?
A: -0.346% [at 8.44 µM] (inactive)

Q: What about the activity, negative = inhibition [2] of the same compound?
A: -9.25% [at 8.44 µM] (inactive)

Q: And the activation [3]?
A: 0.119% [at 8.08 µM] (inactive)

Q: And the activity, negative = inhibition [4]?
A: -5.09% [at 6.71 µM] (inactive)

Q: What about the activity, negative = cytotoxicity [5] of the same compound?
A: 16.5% [at 6.72 µM] (inactive)

Q: What about the activation [6] of the same compound?
A: -2.02% [at 6.71 µM] (inactive)

Q: What about the activity change, negative = inhibition [9] of the same compound?
A: 10.7% [at 8.47 µM] (inactive)

Q: And the activity change, negative = cytotoxicity [7]?
A: -13.4% [at 8.47 µM] (inactive)

Q: What about the activity, negative = inhibition (Aromatase (Homo sapiens)) of the same compound?
A: -0.932% [at 8.47 µM] (inactive)

Q: Which Potency [1] does the source give for `CC(C)(c1cc(Br)c(OCC(Br)CBr)c(Br)c1)c1cc(Br)c(OCC(Br)CBr)c(Br)c1` (centres undefined) here?
A: inactive

Q: What about the Potency [2] of the same compound?
A: inactive

Q: What about the outcome [3] of the same compound?
A: inactive

Q: What about the Potency [4] of the same compound?
A: inactive

Q: And the Potency [5]?
A: inactive

Q: And the Potency [6]?
A: inactive

Q: What about the Potency [8] of the same compound?
A: inactive

Q: And the Potency [9]?
A: inactive

Q: What about the Potency [7] of the same compound?
A: inactive

Q: What about the Potency (Aromatase (Homo sapiens)) of the same compound?
A: inactive

Q: What does the source list for `COC(=O)c1ccccc1C`?
A: Potency [1]: inactive; Potency [2]: inactive; outcome [3]: inactive; Potency [4]: inactive; Potency [5]: inactive; Potency [6]: inactive; Potency [8]: inactive; Potency [9]: inactive; Potency [7]: inactive; Potency (Aromatase (Homo sapiens)): inactive

Q: What does the source list for `CC(C)NC[C@@H](O)COc1ccc(CC(N)=O)cc1`?
A: Potency [1]: inactive; Potency [2]: inactive; outcome [3]: inactive; Potency [4]: inactive; Potency [5]: inactive; Potency [6]: inactive; Potency [8]: inactive; Potency [9]: inactive

Q: What does the source list for `O=C(O)c1cc(-c2ccc(F)cc2F)ccc1O`?
A: Potency [1]: inactive; Potency [2]: inactive; outcome [3]: inactive; Potency [4]: inactive; Potency [5]: inactive; Potency [6]: inactive; Potency [8]: inactive; Potency [9]: inactive; Potency [7]: inactive; Potency (Aromatase (Homo sapiens)): inactive

Q: With `COC(=O)c1ccccc1OC` as the compound, how does the Potency [1] read?
A: inactive

Q: And the Potency [2]?
A: inactive

Q: What about the outcome [3] of the same compound?
A: inactive

Q: And the Potency [4]?
A: inactive

Q: What about the Potency [5] of the same compound?
A: inactive

Q: What about the Potency [6] of the same compound?
A: inactive

Q: What about the Potency [8] of the same compound?
A: inactive

Q: What about the Potency [9] of the same compound?
A: inactive

Q: And the Potency [7]?
A: inactive

Q: What about the Potency (Aromatase (Homo sapiens)) of the same compound?
A: inactive

Q: For `OC1CCCc2ccccc21` (centres undefined), which Potency [1] is on record?
A: inactive

Q: What about the Potency [2] of the same compound?
A: inactive

Q: What about the outcome [3] of the same compound?
A: inactive

Q: And the Potency [4]?
A: inactive

Q: What about the Potency [5] of the same compound?
A: inactive

Q: And the Potency [6]?
A: inactive

Q: What about the Potency [8] of the same compound?
A: inactive

Q: What about the Potency [9] of the same compound?
A: inactive

Q: What about the Potency [7] of the same compound?
A: inactive

Q: And the Potency (Aromatase (Homo sapiens))?
A: inactive

Q: What does the source list for `CCCCNS(=O)(=O)c1ccc(C)cc1`?
A: Potency [1]: inactive; Potency [2]: inactive; outcome [3]: inactive; Potency [4]: inactive; Potency [5]: inactive; Potency [6]: inactive; Potency [8]: inactive; Potency [9]: inactive; Potency [7]: inactive

Q: With `OC1CCC(C2CCCCC2)CC1` (centres undefined) as the compound, how does the Potency [1] read?
A: inactive

Q: What about the Potency [2] of the same compound?
A: inactive

Q: And the outcome [3]?
A: inactive

Q: And the Potency [4]?
A: inactive

Q: What about the Potency [5] of the same compound?
A: inactive

Q: And the Potency [6]?
A: inactive

Q: And the Potency [9]?
A: inactive

Q: And the Potency [7]?
A: inactive

Q: What about the Potency (Aromatase (Homo sapiens)) of the same compound?
A: inactive

Q: For `c1ccc(SSc2ccccc2)cc1`, which Potency [1] is on record?
A: inactive

Q: And the Potency [2]?
A: inactive

Q: And the outcome [3]?
A: inactive

Q: And the Potency [4]?
A: inactive

Q: And the Potency [5]?
A: inactive

Q: And the Potency [6]?
A: inactive

Q: What about the Potency [8] of the same compound?
A: inactive

Q: What about the Potency [9] of the same compound?
A: inactive

Q: And the Potency [7]?
A: inactive

Q: And the Potency (Aromatase (Homo sapiens))?
A: inactive
